Measurements taken from PubChem BioAssay (EPA / NIEHS).
Where “and” joins values, the source holds several entries; their conditions need not be identical. Equal entries are not always repeated. Records with an inconclusive call do not appear. Calls of active or inactive are those of the source. The calls were made as follows: active = hit-call score of the fitted dose curve at least 0.9, where 1 is the maximum; inconclusive = response in the unintended direction; inactive = score below 0.9.

Target: human CYP2D6, CYP2D6 (gene 1565) (UniProt P10635)
Assay: NVS_ADME_hCYP2D6: NovaScreen (NVS) CYP450-related Enzyme Activity (ADME) Assay for human CYP2D6 (AID 2283107)
Outline: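 Fluorescence readout of recombinant CYP2D6 (insect-cell derived) activity after 1 h incubation with test chemical. Acetonitrile served as baseline, loss-of-signal direction. Single-concentration duplicate screening at 10 uM preceded concentration-response retesting.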

human CYP2D6, CYP2D6 (gene 1565), sequence (P10635 whole entry, looked up): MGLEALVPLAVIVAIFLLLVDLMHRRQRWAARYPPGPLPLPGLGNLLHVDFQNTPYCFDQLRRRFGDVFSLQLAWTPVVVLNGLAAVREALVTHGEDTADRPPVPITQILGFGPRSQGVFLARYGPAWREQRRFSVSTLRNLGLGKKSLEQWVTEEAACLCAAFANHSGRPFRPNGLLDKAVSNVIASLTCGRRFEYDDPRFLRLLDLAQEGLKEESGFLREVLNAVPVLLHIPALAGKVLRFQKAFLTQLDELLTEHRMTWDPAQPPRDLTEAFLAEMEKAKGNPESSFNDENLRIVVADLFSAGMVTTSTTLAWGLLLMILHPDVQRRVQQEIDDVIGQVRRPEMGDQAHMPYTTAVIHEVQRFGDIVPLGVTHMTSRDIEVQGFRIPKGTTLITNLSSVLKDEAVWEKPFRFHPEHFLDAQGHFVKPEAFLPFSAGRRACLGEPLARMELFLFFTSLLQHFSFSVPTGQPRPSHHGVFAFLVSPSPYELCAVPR

Q: How did the AC50 turn out when `O=[N+]([O-])c1cc(N(CCO)CCO)ccc1NCCO` was run?
A: 3.87 µM (active)

Q: For `O=S1(=O)CC(Cl)(Cl)C(Cl)(Cl)C1`, which AC50 is on record?
A: 4.55 µM (active)

Q: `CC(C)Cc1ccc(C(C)C(=O)O)cc1` (stereo not given) was tested. Which outcome did it give?
A: inactive

Target: Cytochrome P450 3A4 (Homo sapiens) (UniProt P08684)
Assay: NVS_ADME_hCYP3A4: NovaScreen (NVS) CYP450-related Enzyme Activity (ADME) Assay for human CYP3A4 (AID 2283110)
Outline: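 Compounds screened in duplicate at 10 uM, with follow-up concentration-response for actives, against insect-cell-expressed recombinant enzyme. Activity read by fluorescence 0.33 h after dosing; loss of signal versus acetonitrile control indicates inhibition.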

Cytochrome P450 3A4 (Homo sapiens), sequence (P08684 whole entry, looked up): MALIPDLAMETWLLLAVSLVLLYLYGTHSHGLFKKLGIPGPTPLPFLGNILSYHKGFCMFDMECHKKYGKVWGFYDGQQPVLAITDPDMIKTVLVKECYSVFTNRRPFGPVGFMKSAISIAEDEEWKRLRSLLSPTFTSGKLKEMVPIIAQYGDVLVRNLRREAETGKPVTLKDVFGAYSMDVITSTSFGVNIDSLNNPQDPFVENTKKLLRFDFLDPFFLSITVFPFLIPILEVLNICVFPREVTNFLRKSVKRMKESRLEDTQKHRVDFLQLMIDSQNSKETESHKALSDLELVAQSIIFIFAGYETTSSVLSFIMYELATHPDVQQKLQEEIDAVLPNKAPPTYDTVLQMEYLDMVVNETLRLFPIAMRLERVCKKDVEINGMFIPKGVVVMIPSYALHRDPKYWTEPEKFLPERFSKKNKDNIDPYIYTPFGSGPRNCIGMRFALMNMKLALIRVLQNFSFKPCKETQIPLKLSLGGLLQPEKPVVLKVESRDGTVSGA

Q: How did the outcome turn out when `O=C(c1ccc(OCCN2CCCCC2)cc1)c1c(-c2ccc(O)cc2)sc2cc(O)ccc12` was run?
A: inactive

Q: For `CC/C(=C(\c1ccccc1)c1ccc(OCCN(C)C)cc1)c1ccccc1`, which outcome is on record?
A: inactive

Q: `O=S1(=O)CC(Cl)(Cl)C(Cl)(Cl)C1` was tested. Which AC50 did it give?
A: 0.431 µM (active)

Target: Cytochrome P450 2C19 (Homo sapiens) (UniProt P33261)
Assay: NVS_ADME_hCYP2C19: NovaScreen (NVS) CYP450-related Enzyme Activity (ADME) Assay for human CYP2C19 (AID 2283113);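 also: potency for inhibition seen as loss of fluorescent signal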
Outline: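 Compounds first screened in duplicate at 10 uM, then confirmed in concentration series. Insect-cell-expressed human CYP2C19 turned over a fluorogenic substrate, and fluorescence was read after 1 h. Inhibition taken as signal loss relative to acetonitrile.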

Q: For `C=CC(=O)OCC(CO)(COC(=O)C=C)COC(=O)C=C`, which AC50 is on record?
A: 1.76 µM (active)

Q: How did the AC50 turn out when `CC(=O)OC(C)(C)C1CC=C(C)CC1` (stereo not given) was run?
A: 3.56 µM (active)

Q: Which AC50 does the source give for `C[C@]12CC[C@@H]3c4ccc(O)cc4CC[C@H]3[C@@H]1CC[C@@H]2O` here?
A: 813 nM (active) and 2.14 µM (active)

Q: Which AC50 does the source give for `C#C[C@]1(O)CC[C@H]2[C@@H]3CCc4cc(O)ccc4[C@H]3CC[C@@]21C` here?
A: 1.02 µM (active) and 2.09 µM (active) and 1.18 µM (active)
